A selection: hits, their analogues and other compounds. The true share with any hit is near 9.2%.
Rab9 promoter act: qHTS Assay for Rab9 Promoter Activators | Huh7 Rab9 promoter-luciferase reporter, luminescence, 24 h | Potency, µM (highest dose often 9.22 µM), inactives show at the highest dose activation, negative = inhibition, usual class: activators | hit rate 2.8% among 320,000 | AID 485297, 2010; also: % of control where 0% means no effect; nearly all actives have a fitted effect of over 60% in size
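Cell-based reporter: Huh7 stable for Rab9 promoter-driven luciferase, plated in reduced-serum medium with 10% FBS at 1500 cells/well, compound-treated 24 h at 37 °C, luminescence read after 10 min reagent.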
ELG1 genotox: qHTS screen for small molecules that induce genotoxicity in human embryonic kidney (HEK293T) cells expressing luciferase-tagged ELG1. AID 504466, 2011. HEK293T ELG1-luciferase reporter, luminescence, 16 h. Potency, µM (titrated, usually from 46 µM), inactives show at the highest dose activity change, positive = activation, hits mostly activators. hit rate 1.3% among 330,000; also: % of control where 0% means no effect; nearly all actives have a fitted effect of over 60% in size
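Step 1: seed 2,000 HEK293T ELG1-luciferase cells per well. Step 2: add compound or DMSO, incubate 16 hr at 37 °C. Step 3: ONE-Glo, 30 min at room temperature, read luminescence.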
FLuc modulator: qHTS profiling assay for firefly luciferase inhibitor/activator using purifed enzyme and Km concentrations of substrates (counterscreen for miR-21 project). Luciferin 4-monooxygenase (Photinus pyralis), P08659. purified FLuc, Km substrates, luminescence inhibition. Potency, µM (series often up to 57.5 µM), for the others: at the highest dose activity change, negative = inhibition, actives largely listed as inhibitors. hit rate 6.9% among 360,000. AID 588342, 2011;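 also: plate controls were vehicle for no effect and reference inhibitor for full effect; nearly all actives have a fitted effect of over 55% in size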
Target sequence (P08659 whole entry, looked up): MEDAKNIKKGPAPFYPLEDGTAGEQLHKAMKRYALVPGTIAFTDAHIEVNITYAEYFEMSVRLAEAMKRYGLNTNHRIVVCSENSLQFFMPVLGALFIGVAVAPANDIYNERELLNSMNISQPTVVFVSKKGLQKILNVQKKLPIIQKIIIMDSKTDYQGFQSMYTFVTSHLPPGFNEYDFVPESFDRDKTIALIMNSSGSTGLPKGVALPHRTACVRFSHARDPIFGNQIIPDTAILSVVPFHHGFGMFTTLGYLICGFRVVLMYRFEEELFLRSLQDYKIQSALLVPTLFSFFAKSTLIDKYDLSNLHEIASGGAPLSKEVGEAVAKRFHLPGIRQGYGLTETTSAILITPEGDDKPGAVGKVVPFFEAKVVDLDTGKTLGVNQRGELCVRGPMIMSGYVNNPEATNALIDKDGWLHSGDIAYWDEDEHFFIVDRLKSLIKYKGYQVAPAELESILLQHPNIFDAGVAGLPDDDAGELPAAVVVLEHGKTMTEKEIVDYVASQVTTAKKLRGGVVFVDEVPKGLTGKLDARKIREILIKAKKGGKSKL
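Purified P. pyralis luciferase, 10 nM final, with Km-level 10 uM D-luciferin and 10 uM ATP in 50 mM Tris acetate pH 7.5, 10 mM Mg acetate, 0.01% Tween-20, 0.05% BSA; 6-point qHTS titration about 60 µM downward; luminescence read.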
SMN2 splice enh: qHTS Assay for Enhancers of SMN2 Splice Variant Expression; HEK293 SMN2-luciferase splicing reporter, luminescence, 30-36 h; Potency, µM (titrated, usually from 46.1 µM), inactives show top-dose activity change, positive = activation, actives largely listed as activators; hit rate 2.8% among 210,000; also: % of control where 0% means no effect; nearly all actives have a fitted effect of over 55% in size
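HEK293 cells carry an SMN2 […]–luciferase reporter in which exon 7 inclusion puts luciferase in frame. Cells were plated 10-12 h before compound addition, then incubated 30-36 h at 37C. ONE-Glo luminescence was read; sodium butyrate at 4.5 mM final served as control.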
NPC1 prom act: qHTS Assay for NPC1 Promoter Activators. AID 485313, 2010. hit rate 2.4% among 320,000. Potency, µM (titrated, usually from 9.22 µM), inactives show at the top dose activation, hits mostly activators. Huh7 NPC1 promoter luciferase reporter, 24 h; also: % of control where 0% means no effect; nearly all actives have a fitted effect of over 60% in size
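Readout is luciferase luminescence, reflecting NPC1 promoter activation in stably transfected Huh7 cells after 24 h compound exposure at 37 °C in reduced-serum medium with 10% FBS.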
ELG1 DNA repair: qHTS screen for small molecules that inhibit ELG1-dependent DNA repair in human embryonic kidney (HEK293T) cells expressing luciferase-tagged ELG1. AID 504467, 2011. HEK293T ELG1-luciferase reporter, luminescence, 16 h; DNA damage induced by 5-fluorouridine. hit rate 2.3% among 330,000. Potency, µM (titrated, usually from 46.1 µM), for inactives: at the top dose activity change, negative = inhibition, actives largely listed as inhibitors; also: % is scaled to controls: 0 for no effect and ±100 for the full control effect; nearly all actives have a fitted effect of over 55% in size
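Reporter activity after DNA damage by 5-fluorouridine is monitored. Compound-treated cells incubate 16 hr at 37 °C, then ONE-Glo is added for 30 min before luminescence reading.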
An asterisk follows results filed as active; ? = inconclusive; · = no result given; [ ] = another dose, or the depositor's remark. Calls follow the shape of the dose curve; as a rule, active = well fitted curve in the direction sought with a large enough effect; inconclusive = small, poorly fitted or top-dose-only effect, or another doubt; inactive = no such curve, though single readings can be large; an effect the other way counts as inactive or inconclusive. Potency is read from the fitted curve at half-maximal effect.

SMILES | Rab9 promoter act | ELG1 genotox | FLuc modulator | SMN2 splice enh | NPC1 prom act | ELG1 DNA repair
CCOc1ccc(CCNC(=O)c2cc(S(=O)(=O)N3CCOCC3)ccc2C)cc1OCC | -5% | -3% | 0% | · | 0% | 7%
CN(c1ccc(C(=O)Nc2ccc3c(c2)OCO3)cc1)S(C)(=O)=O | 4µM* | 15% | 12µM* | · | 2.8µM* | ?
Brc1ccccc1OCCCCn1cnc2ccccc21 | -1% | ? | 11µM* | -46% | -4% | ?
O/N=C(/CCc1ccccc1)c1ccc2c(c1)OCCO2 | 2.8µM* | 21µM* | 13µM* | 16µM* | 4µM* | ?
COc1ncccc1-c1nnn(-c2ccc(Cl)c(Cl)c2)n1 | 3.2µM* | ? | 4.8µM* | · | 2.8µM* | ?
Cc1c(NC(=O)c2cccs2)cccc1-c1nc2cc(Cl)ccc2o1 | · | · | 5.4µM* | · | · | ·
O=C(Nc1ccc(Br)cc1)c1cccc(N2C(=O)C3C4CCC(C4)C3C2=O)c1 (stereo unspecified) | 0% | -3% | ? | -51% | -1% | 16µM*
CCc1ccc(C2C(C#N)=C(N)N(N(C)C)C3=C2C(=O)CCC3)cc1 (stereo unspecified) | 3% | 5% | 3% | · | 1% | ?
O=C(CN1C(=O)S/C(=C/c2ccc(N3CCOCC3)cc2)C1=O)N1CCOCC1 | 22% | ? | 3µM* | ? | 27% | ?
CCN(CC)S(=O)(=O)c1cc(C(=O)n2cccn2)c(Cl)cc1Cl | 0% | -5% | 0% | 2% | 1% | 19%
O=C(OCc1ccc(Cl)cc1Cl)c1cccnc1Cl | -5% | -2% | -10% | -7% | -2% | -1%
Cc1[nH]c2ccccc2c1/C=N/Nc1ccc([N+](=O)[O-])cc1 | 0% | -1% | ? | · | 0% | -18%
COc1ccc(Cl)cc1C(=O)NNC(=S)NC(=O)c1cc(-c2ccc(Cl)cc2)nc2ccccc12 | -6% | 1% | 4% | -35% | -7% | 16%
O=C(CSc1ncc2c(n1)-c1ccccc1N(Cc1ccc(F)cc1)S2(=O)=O)c1ccc(Br)cc1 | · | · | -6% | -32% | · | ·
COc1ccc(-c2cnnc(N/N=C/c3ccc(O)c(O)c3)n2)cc1 | -9% | 12% | 2.7µM* | ? | -13% | -24%
CCCc1ccc(OCc2nc(-c3ccc(NC(=O)c4cccs4)cc3)no2)cc1 | ? | ? | 13µM* | ? | 22% | ?
CN(C)c1ccc(C#Cc2ccc3cc(CCCO)oc(=O)c3c2)cc1 | 1% | ? | 1.7µM* | · | 2.8µM* | ?
COC(=O)c1ccc(N=NN2CCCCCC2)cc1 | 3.2µM* | ? | 6.7µM* | 13µM* | 2.2µM* | ?
Cn1cc(C(=O)c2ccc(Cl)cc2Cl)cc1C(=O)N/N=C(\N)COc1ccccc1 | 2% | -12% | 0%[2.3 µM] | -7% | -5% | -28%
COc1ccccc1N(CC(=O)Nc1ccccc1C(F)(F)F)S(=O)(=O)c1ccc(C)cc1 | · | · | 2% | -38% | · | ·
C/C(=N\Nc1cccc(C(=O)O)c1)c1cc2ccccc2o1 | 2.2µM* | ? | 11µM* | 11µM* | ? | ?
Oc1ccc(/C=N/Nc2ccnc3cc(Cl)ccc23)cc1O | -2% | ? | 17µM* | · | -4% | 27%
Clc1ccccc1OCc1nn2c(-c3ccncc3)nnc2s1 | -2% | -3% | 1% | -12% | 0% | -17%
COc1ccc(NC(=O)c2cnc3sccn3c2=O)cc1 | 2.5µM* | 4.1µM* | ? | 14µM* | ? | ?
CSc1ccc(/C=C(\NC(=O)c2ccc(C)cc2)C(=O)NN)cc1 | 7% | -4% | -6% | · | 6% | 18µM*

Bioassay records: PubChem, National Center for Advancing Translational Sciences (NCATS)
